According to PubChem BioAssay (NCATS):
Records with an inconclusive call do not appear. Active and inactive are the calls of the source. Calls come from the whole dose curve; as a rule, active = well fitted inhibition curve with a large enough effect; inconclusive = small, poorly fitted or top-dose-only effect; inactive = no such curve, though single readings can be large or run the other way.

Experiment: Primary qHTS for inhibitors of nuclear receptor binding SET domain protein 2 (NSD2) in an RCH-ACV wild type WT cells (2C) (AID 1645877); note: nearly all actives have a fitted effect of over 70% in size
Conditions: RCH-ACV (leukaemia line) NSD2 WT (2C) viability, CellTiter-Glo, 72 h; series mostly up to 44.9 µM
Potency is the fitted concentration of half-maximal effect.

SMILES	Potency
O=C([C@@H]1CCCN(c2ccc3[nH]c(C4(n5cc(Cl)cn5)CC4)nc3n2)C1)N1CCCC1	inactive
NCC(CNc1nc(Nc2cccc(NC(=O)N3CCCC3)c2)ncc1I)C(=O)c1cccs1 (centres undefined)	2580 nM (active)
CCOc1ccc(Cc2nc(-c3c(C)nc4ccccn34)cs2)cc1	183 nM (active)
COc1cccc(-c2cn(-c3ccc(CCN4CCC(O)CC4)cc3)c3ncnc(N)c23)c1	1830 nM (active)
O=c1nc(-c2ccccn2)sc2ccccc12	1630 nM (active)
CC[C@@H](C)Nc1cc(C(=O)NC2CC3CC[C@@H](C2)N3c2ccc(C(=O)C3CC3)cn2)c(C)cc1C(N)=O (some centres undefined)	105 nM (active)
COc1cc(CCc2ccc(OCC=C(C)C)cc2)cc(OC)c1OC	inactive
C/C(=N\N=C(N)N)c1cc(NC(=O)CCCCCCCCC(=O)Nc2cc(/C(C)=N/N=C(N)N)cc(/C(C)=N/N=C(N)N)c2)cc(/C(C)=N/N=C(N)N)c1	11500 nM (active)
CCCC1(CCC)CCC2(CCN(CCCN(CC)CC)C2)CC1	2090 nM (active)
